What all share (assay): DAPPL (digital affinity profiling via proximity ligation, sequencing); 10 mM Tris-HCl pH 7.5, 50 mM NaCl, 1 mM DTT, 4% glycerol, room temperature, 30 min; GST-TFs on glutathione beads, 16-mer random dsDNA library, 0.1% formaldehyde crosslink after washing; high values mean tight binding
What all share (settings): protein: recombinant; tags: N-terminal GST; dsDNA, one strand shown

For one test, the target named is T1, FLI1 (Homo sapiens, UniProt Q01543 1-452).
T1 sequence: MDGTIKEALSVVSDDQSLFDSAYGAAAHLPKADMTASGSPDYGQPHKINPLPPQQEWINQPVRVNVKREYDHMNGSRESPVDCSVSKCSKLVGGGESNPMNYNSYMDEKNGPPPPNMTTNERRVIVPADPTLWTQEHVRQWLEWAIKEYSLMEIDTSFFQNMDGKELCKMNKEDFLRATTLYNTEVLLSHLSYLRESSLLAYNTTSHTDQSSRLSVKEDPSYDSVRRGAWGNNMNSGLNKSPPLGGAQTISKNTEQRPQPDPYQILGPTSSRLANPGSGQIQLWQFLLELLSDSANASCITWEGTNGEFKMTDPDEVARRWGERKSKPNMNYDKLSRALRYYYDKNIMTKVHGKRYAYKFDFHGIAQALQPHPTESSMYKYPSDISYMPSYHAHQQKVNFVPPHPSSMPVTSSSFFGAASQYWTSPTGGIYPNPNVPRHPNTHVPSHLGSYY
The procedure, abridged: (§1)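 GST fusions of human transcription factors were expressed in yeast and captured with glutathione beads. Once given DNA barcodes and pooled alongside a tag-only sample, they were incubated for 30 min at room temperature with 200 nmole of a random double-stranded 16-mer DNA library in Tris/NaCl/DTT/glycerol buffer, then washed, crosslinked (0.1% formaldehyde), proximity-ligated, PCR-amplified and sequenced on an Illumina NextSeq500. The binding signal of each hexamer is its read frequency for a factor divided by its frequency for the tag-only sample.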

For a further test, the target named is T2, ELK1 (Homo sapiens, UniProt P19419 1-428).
T2 sequence: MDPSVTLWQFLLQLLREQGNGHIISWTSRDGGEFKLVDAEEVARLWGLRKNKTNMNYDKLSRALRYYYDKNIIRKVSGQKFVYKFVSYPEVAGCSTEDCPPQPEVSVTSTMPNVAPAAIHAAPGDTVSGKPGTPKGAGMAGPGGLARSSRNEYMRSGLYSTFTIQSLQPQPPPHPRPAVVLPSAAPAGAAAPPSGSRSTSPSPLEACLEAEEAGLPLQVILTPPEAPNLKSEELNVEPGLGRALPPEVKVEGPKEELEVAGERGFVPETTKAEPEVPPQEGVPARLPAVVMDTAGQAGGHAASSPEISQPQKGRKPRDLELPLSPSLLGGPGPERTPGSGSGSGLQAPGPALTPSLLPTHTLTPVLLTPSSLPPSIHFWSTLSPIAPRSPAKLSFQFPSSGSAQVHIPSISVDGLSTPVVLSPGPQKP
The procedure, abridged: as §1

A further test deals with T3, GABPA (Homo sapiens, UniProt Q06546 1-454).
T3 sequence: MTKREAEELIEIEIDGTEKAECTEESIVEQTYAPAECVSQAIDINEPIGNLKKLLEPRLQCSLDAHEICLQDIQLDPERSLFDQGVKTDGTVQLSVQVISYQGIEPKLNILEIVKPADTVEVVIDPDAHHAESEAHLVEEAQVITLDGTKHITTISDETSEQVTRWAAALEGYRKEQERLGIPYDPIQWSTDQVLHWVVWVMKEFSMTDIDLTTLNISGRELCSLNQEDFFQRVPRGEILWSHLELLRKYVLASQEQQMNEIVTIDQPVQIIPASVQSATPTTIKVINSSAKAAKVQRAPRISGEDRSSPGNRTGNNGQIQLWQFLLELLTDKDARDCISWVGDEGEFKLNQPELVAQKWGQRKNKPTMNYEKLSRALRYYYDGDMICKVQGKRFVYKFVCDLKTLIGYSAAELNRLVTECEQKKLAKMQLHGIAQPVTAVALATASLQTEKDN
Put shortly: as §1

Another test concerns the target T4, ERG (Homo sapiens, UniProt P11308 1-479).
T4 sequence: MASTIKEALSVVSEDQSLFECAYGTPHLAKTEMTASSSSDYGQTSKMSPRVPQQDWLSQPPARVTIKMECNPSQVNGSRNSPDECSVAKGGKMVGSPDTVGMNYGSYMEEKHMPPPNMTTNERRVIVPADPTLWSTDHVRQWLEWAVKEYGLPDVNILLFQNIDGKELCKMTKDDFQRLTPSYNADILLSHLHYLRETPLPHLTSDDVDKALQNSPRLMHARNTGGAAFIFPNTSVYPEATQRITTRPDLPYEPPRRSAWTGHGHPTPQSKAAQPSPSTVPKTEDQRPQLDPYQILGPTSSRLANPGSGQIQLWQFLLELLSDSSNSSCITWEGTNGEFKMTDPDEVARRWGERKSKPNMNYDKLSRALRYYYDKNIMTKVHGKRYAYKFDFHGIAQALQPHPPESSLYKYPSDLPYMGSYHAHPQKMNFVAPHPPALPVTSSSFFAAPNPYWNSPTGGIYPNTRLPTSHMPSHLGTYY
Put shortly:
as §1

The next test has as its target ELF1 (Homo sapiens, UniProt P32519 1-619). Put shortly:
as §1

The next test addresses T5, EHF (Homo sapiens, UniProt Q9NZC4 1-300).
T5 sequence: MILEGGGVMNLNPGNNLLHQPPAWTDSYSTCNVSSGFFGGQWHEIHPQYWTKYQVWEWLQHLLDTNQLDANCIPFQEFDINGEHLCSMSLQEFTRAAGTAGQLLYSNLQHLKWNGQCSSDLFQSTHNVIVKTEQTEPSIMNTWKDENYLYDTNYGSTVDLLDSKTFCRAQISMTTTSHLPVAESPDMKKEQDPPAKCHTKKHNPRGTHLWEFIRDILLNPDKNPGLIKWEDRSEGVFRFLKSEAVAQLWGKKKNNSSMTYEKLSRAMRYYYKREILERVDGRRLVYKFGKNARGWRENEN
The procedure, abridged:
as §1

The next test addresses T6, ELK3 (Homo sapiens, UniProt P41970 1-407).
T6 sequence: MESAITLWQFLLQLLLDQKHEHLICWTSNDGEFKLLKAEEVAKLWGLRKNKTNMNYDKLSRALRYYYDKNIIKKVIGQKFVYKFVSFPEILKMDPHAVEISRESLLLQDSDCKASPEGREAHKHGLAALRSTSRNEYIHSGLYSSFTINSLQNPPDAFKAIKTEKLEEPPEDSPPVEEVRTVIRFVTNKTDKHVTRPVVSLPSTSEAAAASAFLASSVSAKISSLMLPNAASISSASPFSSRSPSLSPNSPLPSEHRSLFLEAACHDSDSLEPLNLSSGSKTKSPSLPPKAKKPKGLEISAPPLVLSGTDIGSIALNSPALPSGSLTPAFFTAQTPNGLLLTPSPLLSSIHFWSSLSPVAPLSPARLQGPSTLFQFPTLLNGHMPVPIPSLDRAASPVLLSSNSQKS
Put shortly: as §1

Another test addresses T7, FEV (Homo sapiens, UniProt Q99581 1-238).
T7 sequence: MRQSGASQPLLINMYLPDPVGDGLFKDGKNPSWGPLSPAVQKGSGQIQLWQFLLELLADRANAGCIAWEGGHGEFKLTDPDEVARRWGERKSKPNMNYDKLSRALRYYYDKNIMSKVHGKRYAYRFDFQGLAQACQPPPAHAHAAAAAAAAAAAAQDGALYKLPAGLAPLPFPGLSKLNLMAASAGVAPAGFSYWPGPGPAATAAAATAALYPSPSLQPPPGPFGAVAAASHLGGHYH
Put shortly: as §1

The target in a further test is ETV5 (Homo sapiens, UniProt P41161 1-510). The procedure, abridged:
as §1

For the next test, the target named is T8, SPIC (Homo sapiens, UniProt Q8N5J4 1-248).
T8 sequence: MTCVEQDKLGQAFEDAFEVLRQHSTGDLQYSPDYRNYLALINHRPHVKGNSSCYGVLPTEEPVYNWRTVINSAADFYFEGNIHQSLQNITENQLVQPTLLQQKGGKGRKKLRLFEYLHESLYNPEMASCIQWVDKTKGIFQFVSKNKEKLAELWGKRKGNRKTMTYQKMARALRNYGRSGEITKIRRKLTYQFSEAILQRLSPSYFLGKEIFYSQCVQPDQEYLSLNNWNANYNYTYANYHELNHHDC
The procedure, abridged: as §1

The target in the next test is ELF4 (Homo sapiens, UniProt Q99607 1-663). The procedure, abridged:
as §1

The target in another test is T9, ELK4 (Homo sapiens, UniProt P28324-2 1-405).
T9 sequence: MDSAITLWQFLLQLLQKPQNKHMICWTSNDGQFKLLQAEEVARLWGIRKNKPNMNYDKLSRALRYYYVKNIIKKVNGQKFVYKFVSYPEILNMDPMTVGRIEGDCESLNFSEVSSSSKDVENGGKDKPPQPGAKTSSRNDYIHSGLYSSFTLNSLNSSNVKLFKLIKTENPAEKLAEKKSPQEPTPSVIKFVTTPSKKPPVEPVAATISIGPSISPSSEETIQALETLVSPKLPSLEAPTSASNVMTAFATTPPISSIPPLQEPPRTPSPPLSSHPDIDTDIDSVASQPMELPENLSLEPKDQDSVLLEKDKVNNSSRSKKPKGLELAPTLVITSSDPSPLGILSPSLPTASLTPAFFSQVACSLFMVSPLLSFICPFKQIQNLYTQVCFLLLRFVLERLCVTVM
The procedure, abridged: as §1

The next test deals with T10, ETV2 (Homo sapiens, UniProt O00321 1-342).
T10 sequence: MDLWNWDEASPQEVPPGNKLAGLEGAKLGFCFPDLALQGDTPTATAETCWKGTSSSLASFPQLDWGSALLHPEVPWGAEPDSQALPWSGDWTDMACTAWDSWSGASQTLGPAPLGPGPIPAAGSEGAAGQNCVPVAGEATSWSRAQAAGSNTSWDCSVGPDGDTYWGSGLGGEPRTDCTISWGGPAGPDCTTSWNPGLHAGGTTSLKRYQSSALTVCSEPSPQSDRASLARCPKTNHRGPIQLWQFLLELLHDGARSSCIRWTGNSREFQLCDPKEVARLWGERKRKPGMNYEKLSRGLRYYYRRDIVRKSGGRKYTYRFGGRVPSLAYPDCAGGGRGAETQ
Put shortly:
as §1

In another test the target is T11, ELF3 (Homo sapiens, UniProt P78545 1-371).
T11 sequence: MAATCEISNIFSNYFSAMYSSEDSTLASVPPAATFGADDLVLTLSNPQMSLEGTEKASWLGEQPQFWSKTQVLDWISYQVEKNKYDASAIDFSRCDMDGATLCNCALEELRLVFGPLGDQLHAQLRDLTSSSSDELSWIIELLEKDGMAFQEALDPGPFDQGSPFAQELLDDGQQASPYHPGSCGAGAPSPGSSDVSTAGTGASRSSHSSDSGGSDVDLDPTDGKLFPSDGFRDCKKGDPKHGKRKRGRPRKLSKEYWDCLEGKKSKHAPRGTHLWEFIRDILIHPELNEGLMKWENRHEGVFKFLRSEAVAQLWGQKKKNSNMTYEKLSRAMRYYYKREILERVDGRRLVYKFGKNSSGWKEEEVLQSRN
The procedure, abridged:
as §1

The target in a further test is SPI1 (Homo sapiens, UniProt P17947 1-270). Put shortly: as §1
The target of a further test is ETV1 (Homo sapiens, UniProt P50549 1-477). Put shortly:
as §1

The record followed here is article PMC7862700, “An all-to-all approach to the identification of sequence-specific readers for epigenetic DNA modifications on cytosine”.

Sequence of ELF4 (Q99607 whole entry): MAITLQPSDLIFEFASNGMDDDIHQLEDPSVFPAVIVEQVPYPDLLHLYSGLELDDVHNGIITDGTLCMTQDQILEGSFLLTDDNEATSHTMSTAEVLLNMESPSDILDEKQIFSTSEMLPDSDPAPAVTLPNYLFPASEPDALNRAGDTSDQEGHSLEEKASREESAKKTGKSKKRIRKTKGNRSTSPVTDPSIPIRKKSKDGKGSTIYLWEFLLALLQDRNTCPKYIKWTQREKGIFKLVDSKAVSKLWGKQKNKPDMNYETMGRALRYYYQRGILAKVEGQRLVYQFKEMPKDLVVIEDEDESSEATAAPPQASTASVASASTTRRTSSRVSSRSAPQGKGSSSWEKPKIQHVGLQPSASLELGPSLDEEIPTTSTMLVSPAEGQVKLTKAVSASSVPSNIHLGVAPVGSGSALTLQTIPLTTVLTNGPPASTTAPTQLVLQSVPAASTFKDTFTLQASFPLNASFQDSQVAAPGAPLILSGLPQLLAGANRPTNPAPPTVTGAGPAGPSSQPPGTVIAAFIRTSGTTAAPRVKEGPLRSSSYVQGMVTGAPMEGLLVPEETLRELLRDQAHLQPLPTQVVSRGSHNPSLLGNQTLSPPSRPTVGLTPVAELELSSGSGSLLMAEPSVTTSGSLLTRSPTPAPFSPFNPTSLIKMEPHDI
Sequence of ETV5 (P41161 whole entry): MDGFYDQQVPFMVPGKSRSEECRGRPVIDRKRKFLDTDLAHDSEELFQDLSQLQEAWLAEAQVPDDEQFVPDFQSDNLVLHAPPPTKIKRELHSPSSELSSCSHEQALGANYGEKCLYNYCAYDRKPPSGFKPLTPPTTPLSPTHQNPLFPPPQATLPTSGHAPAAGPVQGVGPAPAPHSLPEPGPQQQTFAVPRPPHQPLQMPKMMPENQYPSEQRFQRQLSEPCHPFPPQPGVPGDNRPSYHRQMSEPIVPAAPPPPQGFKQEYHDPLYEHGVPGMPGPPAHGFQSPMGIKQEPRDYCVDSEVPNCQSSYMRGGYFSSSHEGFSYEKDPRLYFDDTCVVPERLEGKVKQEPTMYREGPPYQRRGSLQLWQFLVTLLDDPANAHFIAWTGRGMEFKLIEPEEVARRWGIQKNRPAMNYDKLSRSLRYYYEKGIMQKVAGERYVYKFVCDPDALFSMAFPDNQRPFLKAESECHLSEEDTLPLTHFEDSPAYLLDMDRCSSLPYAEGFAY
Sequence of ELF1 (P32519 whole entry): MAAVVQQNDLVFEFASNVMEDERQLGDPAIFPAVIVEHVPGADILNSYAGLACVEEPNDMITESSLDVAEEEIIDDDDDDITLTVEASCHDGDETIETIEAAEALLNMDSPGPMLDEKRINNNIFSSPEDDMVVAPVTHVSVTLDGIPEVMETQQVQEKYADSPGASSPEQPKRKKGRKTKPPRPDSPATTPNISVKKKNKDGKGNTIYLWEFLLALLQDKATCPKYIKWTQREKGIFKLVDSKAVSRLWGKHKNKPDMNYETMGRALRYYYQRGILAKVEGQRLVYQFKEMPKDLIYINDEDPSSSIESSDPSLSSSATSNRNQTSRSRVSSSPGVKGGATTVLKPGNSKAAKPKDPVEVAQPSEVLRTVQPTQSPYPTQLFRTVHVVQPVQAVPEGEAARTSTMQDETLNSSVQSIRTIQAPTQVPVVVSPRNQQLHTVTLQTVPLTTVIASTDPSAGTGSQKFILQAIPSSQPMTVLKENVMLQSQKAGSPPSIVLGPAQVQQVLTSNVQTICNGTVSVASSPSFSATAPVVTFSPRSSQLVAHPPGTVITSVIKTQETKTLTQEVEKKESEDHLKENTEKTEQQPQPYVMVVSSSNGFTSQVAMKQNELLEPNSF
Sequence of ETV1 (P50549 whole entry): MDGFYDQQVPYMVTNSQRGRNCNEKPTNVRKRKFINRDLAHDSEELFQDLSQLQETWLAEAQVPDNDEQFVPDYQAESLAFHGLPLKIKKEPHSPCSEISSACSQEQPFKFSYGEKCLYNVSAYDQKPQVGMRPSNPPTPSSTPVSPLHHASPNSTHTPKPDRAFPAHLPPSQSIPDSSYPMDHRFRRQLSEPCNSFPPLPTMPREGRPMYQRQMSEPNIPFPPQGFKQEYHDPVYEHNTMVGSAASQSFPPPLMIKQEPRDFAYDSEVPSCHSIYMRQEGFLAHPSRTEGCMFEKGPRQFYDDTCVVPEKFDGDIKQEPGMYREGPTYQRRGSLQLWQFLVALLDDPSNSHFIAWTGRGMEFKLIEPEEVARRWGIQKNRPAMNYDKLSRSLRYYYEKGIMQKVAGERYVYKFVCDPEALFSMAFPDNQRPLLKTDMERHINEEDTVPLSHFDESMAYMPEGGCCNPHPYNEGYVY

For the sequence TGTGTT, the binding signal was 1.19 fold enrichment (6-mer frequency, TF over GST control) with FLI1; 1.1 fold enrichment (6-mer frequency, TF over GST control) with ELK1; 1.06 fold enrichment (6-mer frequency, TF over GST control) with GABPA; 1.03 fold enrichment (6-mer frequency, TF over GST control) with ERG; 1.03 fold enrichment (6-mer frequency, TF over GST control) with ELF1; 1.09 fold enrichment (6-mer frequency, TF over GST control) in the test with EHF. Moreover, the binding signal was 1.26 fold enrichment (6-mer frequency, TF over GST control) with ELK3; 1.06 fold enrichment (6-mer frequency, TF over GST control) with FEV; 1.06 fold enrichment (6-mer frequency, TF over GST control) with ETV5; 1.02 fold enrichment (6-mer frequency, TF over GST control) with SPIC; 1.16 fold enrichment (6-mer frequency, TF over GST control) with ELF4; 1.07 fold enrichment (6-mer frequency, TF over GST control) in the test with ELK4. The binding signal with ETV2 is 1.19 fold enrichment (6-mer frequency, TF over GST control); with ELF3, 1.08 fold enrichment (6-mer frequency, TF over GST control).

In the case of CATGTA, the binding signal was 1.15 fold enrichment (6-mer frequency, TF over GST control) with FLI1; 1.06 fold enrichment (6-mer frequency, TF over GST control) in the test with ELK1; 1.11 fold enrichment (6-mer frequency, TF over GST control) with ELF1; 1.04 fold enrichment (6-mer frequency, TF over GST control) in the test with EHF; 1.02 fold enrichment (6-mer frequency, TF over GST control) in the test with SPI1; 1.13 fold enrichment (6-mer frequency, TF over GST control) with ELK3. Moreover, the binding signal was 1.03 fold enrichment (6-mer frequency, TF over GST control) with FEV; 1.08 fold enrichment (6-mer frequency, TF over GST control) in the test with ETV5; 1.08 fold enrichment (6-mer frequency, TF over GST control) in the test with SPIC; 1.14 fold enrichment (6-mer frequency, TF over GST control) in the test with ELF4; 1.16 fold enrichment (6-mer frequency, TF over GST control) with ELK4; 1.11 fold enrichment (6-mer frequency, TF over GST control) in the test with ETV2. The binding signal with ELF3 was 1.03 fold enrichment (6-mer frequency, TF over GST control); with ETV1 it was 1.06 fold enrichment (6-mer frequency, TF over GST control).
